Laboratory results published in PubChem BioAssay AID1210 (NMMLSC, 2008).
Activity calls are given as the source filed them.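 The calls were made as follows: active = blocks over 70% of labeled estradiol binding at 10 µM, or over a set limit at 100 nM; inactive = the rest.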

Target: Estrogen receptor beta (Homo sapiens) (UniProt Q92731)
Experiment: displacement of fluorescent estrogen from ERbeta – cell-based, Cos7 ERbeta-GFP, flow cytometry, primary screen (AID 1210);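 also: 0% = DMSO vehicle wells and 100% = complete loss of labeled estradiol signal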
Conditions: fluorescent estrogen binding, stronger effect = higher value
[1] = ligand binding inhibition, at 0.1 µM

Sequence of Estrogen receptor beta (Homo sapiens) (Q92731 whole entry, looked up): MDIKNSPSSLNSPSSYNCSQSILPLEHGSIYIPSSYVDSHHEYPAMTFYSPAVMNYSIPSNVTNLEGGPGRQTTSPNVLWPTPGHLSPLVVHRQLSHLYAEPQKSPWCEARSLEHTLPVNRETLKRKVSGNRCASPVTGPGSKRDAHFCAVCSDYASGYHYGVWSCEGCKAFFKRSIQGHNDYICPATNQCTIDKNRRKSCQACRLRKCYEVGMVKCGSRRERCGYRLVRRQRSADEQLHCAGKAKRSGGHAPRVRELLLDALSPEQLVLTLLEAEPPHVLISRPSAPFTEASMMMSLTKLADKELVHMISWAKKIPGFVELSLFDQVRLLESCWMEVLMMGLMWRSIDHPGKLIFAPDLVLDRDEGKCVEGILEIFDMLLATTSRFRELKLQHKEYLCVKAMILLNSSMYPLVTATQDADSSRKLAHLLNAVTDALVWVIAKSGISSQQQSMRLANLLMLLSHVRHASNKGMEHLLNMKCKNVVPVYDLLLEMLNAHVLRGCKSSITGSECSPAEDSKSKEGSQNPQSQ

| Compound | inhibition (at 10 µM) | inhibition [1] |
| --- | --- | --- |
| CCOc1ccc2nc(NC(=O)CCC(=O)c3cccs3)sc2c1 | 29% (inactive) | 33% |
| O=C(Nc1ccccc1N1CCOCC1)c1cc(-c2ccco2)nc2ccccc12 | 56% (inactive) | 28% |
| COc1ccc(/C=N/NC(=O)c2nc(-c3ccccc3)cc(-c3ccccc3)n2)cc1O | 71% (active) | 81% |
| CN(C(=S)Nc1cccnc1)c1ccc(O)cc1 | 14% (inactive) | 54% |
| CC(=O)c1ccc(NCC(=O)N2CCN(c3ccccc3)CC2)cc1 | 72% (active) | 41% |
| CC1=C(SCCC#N)S/C(=C2\SC(C)=C(SCCC#N)S2)S1 | 49% (inactive) | 11% |
| CC(=O)NC12CC3CC(C1)CC(C(=O)OCC(=O)Nc1ncc(Cl)c(C)c1Cl)(C3)C2 | 12% (inactive) | 3% |
| O=C(NCc1ccco1)c1cc2ccc(O)cc2oc1=O | 44% (inactive) | 38% |
| CCC(=O)Oc1ccc(/C(CC)=C(\CC)c2ccc(OC(=O)CC)cc2)cc1 | 68% (active) | 80% |
| O=C(Nc1ccc(N2CCCC2)cc1)C(c1ccccc1)c1ccccc1 | 69% (inactive) | 19% |
| Cc1c(C(=O)OCc2ccccc2)[nH]c2c1C(=O)CC(c1ccco1)C2 (stereo not drawn) | 45% (inactive) | 17% |
| Oc1c(Cl)cc(Cl)cc1Sc1cc(Cl)cc(Cl)c1O | 33% (inactive) | 22% |
| COc1ccc(-c2nnc(SCC(=O)c3cc(C)n(Cc4cccs4)c3C)o2)cc1 | 27% (inactive) | 1% |
| CC(C)C1Nc2ccc(S(N)(=O)=O)cc2C2C=CCC21 (stereo not drawn) | 57% (inactive) | 20% |
| O=C(O)C1OC(Oc2c(-c3ccc(O)c(O)c3)oc3cc(O)cc(O)c3c2=O)C(O)C(O)C1O (stereo not drawn) | 55% (inactive) | 2% |
| Cc1ccc(S(=O)(=O)Cc2ccc(C(=O)N3CCN(Cc4ccccc4)CC3)o2)cc1 | 37% (inactive) | 18% |
| O=C1c2ccccc2C(=O)N1CCCc1nc2ccccc2c(=O)n1CCCn1ccnc1 | 61% (inactive) | 20% |

| Compound | inhibition (at 10 µM) | inhibition [1] |
| --- | --- | --- |
| COc1ccc2c(c1OC)C(=O)N1N=C(c3ccc(O)cc3)CC21 (stereo not drawn) | 21% (inactive) | 39% |
| Nc1ncnc2c1ncn2C1CCC(CO)C(O)C1 (stereo not drawn) | 48% (active) | 69% |
| O=S(=O)(NCCc1csc(-c2cccnc2)n1)c1ccc(Cl)s1 | 69% (active) | 78% |
| O=C(NCCN1CCOCC1)c1cnn2c(-c3ccccc3)cc(-c3ccccc3)nc12 | 47% (inactive) | 21% |
| O=[N+]([O-])c1cc(/C=N/N2CCN(C3c4ccccc4-c4ccccc43)CC2)ccc1Cl | 21% (inactive) | 2% |
| CCC1(CC)NC(=O)N(CC(=O)Nc2sc3c(c2C(N)=O)CCC3)C1=O | 16% (inactive) | 5% |
| NC(=O)c1c(NC(=O)c2cccs2)sc2c1CCCCCC2 | 54% (inactive) | 42% |
| CC(C)(C)NC(=O)c1ccc2c(c1)C1C3CCC(C3)C1C(c1ccccc1)N2 (stereo not drawn) | 3% (inactive) | 64% |
| O=C(O)c1cc(-c2ccco2)nc2ccc(Br)cc12 | 63% (inactive) | 9% |
| Cc1ccc(C(=O)NCC(=O)OCC(=O)c2c(N)n(C)c(=O)n(C)c2=O)s1 | 5% (inactive) | 25% |
| O=c1cc(-c2ccc(O)c(O)c2)oc2c(C3O[C@H](CO)[C@@H](O)[C@H](O)[C@H]3O)c(O)cc(O)c12 (stereo partly drawn) | 40% (inactive) | 17% |
| CCn1nnc(NC(=O)CSc2ccc(Cl)cc2)n1 | 13% (active) | 68% |
| N=C1C(c2nc3ccccc3[nH]2)=C(O)CN1c1ccc(CC(=O)O)cc1 | 26% (inactive) | 21% |
| COC(=O)c1ccc(C2Nc3ccc(/C(C)=N/NC(=O)C(OC)c4ccccc4)cc3C3C=CCC32)cc1 (stereo not drawn) | 22% (inactive) | 40% |
| COc1ccc2[nH]c3c(c2c1)CCn1c-3nc2ccccc2c1=O | 16% (inactive) | 36% |
| C=C(C)CNC(=S)NNC(=O)CCn1c2cc(Cl)ccc2c2ccc(Cl)cc21 | 18% (inactive) | 20% |
| CCc1ccc2nc(NC(=O)c3ccc4c(=O)[nH]c(CN5CCOCC5)nc4c3)sc2c1 | 29% (inactive) | 10% |
